# In the supplement of paper PMC6555819:
# Key:
# Assay in all cases: PBM binding z-score (relative to random genomic background probes); higher = stronger binding; sequences stand for … in GC…GCGATTGACAGCGTAGAATGAAGG
# [1] = test system: FXR:RXRa (NR concentration 270 nM, RXRa partner concentration 90 nM)
# Procedure, shortened: (§1)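 Scanned fluorescence from custom Agilent 4×180K protein-binding microarrays was regression-normalized. Binding z-scores use random background probes as reference. Ligand-free nuclear receptor dimers were incubated on the arrays for 1 h and detected with antibodies against each partner (one per run).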
# [2] = test system: LXRa:RXRa (NR concentration 270 nM, RXRa partner concentration 90 nM)
# Procedure, shortened: as §1
# [3] = test system: LXRa homodimer (NR concentration 270 nM)
# Procedure, shortened: as §1
# [4] = test system: LXRb:RXRa (NR concentration 270 nM, RXRa partner concentration 90 nM)
# Procedure, shortened: as §1
# [5] = test system: LXRb homodimer (NR concentration 270 nM)
# Procedure, shortened: as §1
# [6] = test system: PPARa:RXRa (NR concentration 270 nM, RXRa partner concentration 90 nM)
# Procedure, shortened: as §1
# [7] = test system: PPARg:RXRa (NR concentration 180 nM, RXRa partner concentration 90 nM)
# Procedure, shortened: as §1
# [8] = test system: PPARg:RXRa 270nM:90nM, anti-RXR (NR concentration 270 nM, RXRa partner concentration 90 nM)
# Procedure, shortened: as §1
# [9] = test system: PPARg:RXRa 30nM:10nM, anti-RXR (NR concentration 30 nM, RXRa partner concentration 10 nM)
# Procedure, shortened: as §1
# [10] = test system: PPARg:RXRa 90nM:30nM, anti-RXR (NR concentration 90 nM, RXRa partner concentration 30 nM)
# Procedure, shortened: as §1
Sequence,PBM binding z-score [1],PBM binding z-score [2],PBM binding z-score [3],PBM binding z-score [4],PBM binding z-score [5],PBM binding z-score [6],PBM binding z-score [7],PBM binding z-score [8],PBM binding z-score [9],PBM binding z-score [10]
CCGACTGGGGCATAAGGTTACCATCAGCCAGCCC,0.308,1.43,-0.15,0.516,-1.51,1.9,2.3,2.99,1.18,2.32
GGAACGAGGGCATTCGATTTGATAGCATGGCGAT,0.98,0.589,-0.512,0.472,-0.24,1.49,1.13,1.23,0.159,0.731
AATACAGGGTCTTCGTAGGCCAGAGTACGCACAG,-0.0491,0.0766,-0.419,-0.205,-0.311,0.156,0.75,0.174,0.334,0.137
CGTCAAGGTTCAAGGTAACGTAACAGAAAGCAGC,4.59,3.3,0.601,2.06,-0.166,3.56,2.25,2.63,0.331,1.55
CCTTCTGGGCCACGAAAGGTCATTGATTCAGTGA,4.23,5.51,4.66,4.55,0.628,4.97,3.74,4.4,1.82,3.94
TCGAGTAGGTTACCAATTGGGCATTCAGCTTTCT,0.0774,0.268,-0.567,0.437,-0.954,0.973,-0.0221,1.3,0.909,1.06
TTACCAAGGTGAAAGGTGGTTGATGCACGCCTTG,0.879,0.449,-0.508,0.171,-0.366,2.81,4.38,5.35,3.06,4.85
CGTCCAAGCTCAAGGTCAGTGAAAGAGACTCGAA,1.45,1.33,0.213,1.25,-0.283,1.93,0.495,1.14,0.132,0.792
TAATATAGGTAAACAGGTGAAAGTCCGTAAGTTA,0.323,0.622,0.406,0.745,0.296,3.34,5.42,4.89,2.54,4.16
CTTCCAAGGTCAGAGAGGTCAGTGAATGCCGAGT,5.96,5.16,3.44,4.49,0.991,4.78,3.44,4.24,1.24,2.89
ACAGACAGGTGATGAAGGTGACTCAGGCTATCAT,0.202,0.0616,-0.267,0.143,-0.348,0.764,0.82,0.457,-0.1,0.274
ATCTCTAGGTAACCAAGTTCAGTGGATGCCGAAC,0.155,0.544,0.622,0.38,0.373,0.94,0.437,0.741,0.192,0.555
TCAGACAGGTGAAGGTAACTGAGGTACGCAGTCG,1.04,1.01,-0.19,0.598,-0.756,1.2,0.727,1.98,3.74,2.96
TCTCGGAGGACACGAATGGTCAGAGCTCGACATC,0.104,0.0169,-0.468,-0.483,-0.915,-0.144,0.236,0.78,2.1,1.28
CCTTACGGGTCACTAGGTTATAGCACGACGAGCG,4.41,3.03,0.136,2.64,-0.31,5.02,6.65,5.97,3.03,4.94
AGAATGAGGTTACCAAAGACCAGGGAAACGCTTG,1.97,4.34,-0.091,1.87,-0.385,3.27,2.53,2.62,0.863,1.86
ATATGTAGGTTAAGGGTCAGTCAGGTTGGTTCGC,3.7,3.26,1.44,3.34,0.965,6.05,11,9.37,9.35,11.6
ATCGACAGGTCGACGAGGTGAGTATACACCGTTT,0.539,0.314,-0.541,0.288,-0.436,1.42,1.11,0.392,0.0912,-0.0285
TCATATAGGGAAAGGTGAAAGTCGAACGATATGA,0.779,1.31,-0.25,1.43,-0.112,2.68,2.13,3.56,4.47,3.88
TTTGCTAGGTCAGTTGGTCAGCTAACGAGCTGCC,1.15,1.41,0.52,0.404,0.521,1.54,1.1,1.77,-0.172,1.34
CGTTACGGGTCACGAGGTTATAGCACGACGAGCG,6.83,4.97,0.389,4.23,-0.0926,6.15,6.94,6.69,2.7,5.8
GTACCAAGGTGAATAGGTCGTTGCTGAGTAGGCG,0.799,0.799,-0.43,0.493,-0.623,2.23,1.21,1.71,-0.00379,1.18
TAGGCTAGGTCATGGGCCAGTATACCACGCGAAC,4.91,3.13,0.324,2.18,-0.308,4.03,4.36,4.24,1.3,3.18
